Measured values: publication PMC4336329 (PLoS ONE, 2015)
The whole screen tested about 310,000 compounds, of which about 14,000 (4.5%) showed an effect of 50% or more. The effect is printed as a negative number. What follows is part of a selection rich in strong results, with near analogues and random picks from the rest.

Target: human ether-à-go-go-related gene (hERG) potassium channel (human, UniProt Q12809)
Assay: primary screen, population patch clamp on CHO cells stably expressing hERG; higher = less effect of the substance
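Also: peak tail current of the secondary pulse compared with the same well before compound.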

Chain of human ether-à-go-go-related gene (hERG) potassium channel (Q12809 whole entry, looked up): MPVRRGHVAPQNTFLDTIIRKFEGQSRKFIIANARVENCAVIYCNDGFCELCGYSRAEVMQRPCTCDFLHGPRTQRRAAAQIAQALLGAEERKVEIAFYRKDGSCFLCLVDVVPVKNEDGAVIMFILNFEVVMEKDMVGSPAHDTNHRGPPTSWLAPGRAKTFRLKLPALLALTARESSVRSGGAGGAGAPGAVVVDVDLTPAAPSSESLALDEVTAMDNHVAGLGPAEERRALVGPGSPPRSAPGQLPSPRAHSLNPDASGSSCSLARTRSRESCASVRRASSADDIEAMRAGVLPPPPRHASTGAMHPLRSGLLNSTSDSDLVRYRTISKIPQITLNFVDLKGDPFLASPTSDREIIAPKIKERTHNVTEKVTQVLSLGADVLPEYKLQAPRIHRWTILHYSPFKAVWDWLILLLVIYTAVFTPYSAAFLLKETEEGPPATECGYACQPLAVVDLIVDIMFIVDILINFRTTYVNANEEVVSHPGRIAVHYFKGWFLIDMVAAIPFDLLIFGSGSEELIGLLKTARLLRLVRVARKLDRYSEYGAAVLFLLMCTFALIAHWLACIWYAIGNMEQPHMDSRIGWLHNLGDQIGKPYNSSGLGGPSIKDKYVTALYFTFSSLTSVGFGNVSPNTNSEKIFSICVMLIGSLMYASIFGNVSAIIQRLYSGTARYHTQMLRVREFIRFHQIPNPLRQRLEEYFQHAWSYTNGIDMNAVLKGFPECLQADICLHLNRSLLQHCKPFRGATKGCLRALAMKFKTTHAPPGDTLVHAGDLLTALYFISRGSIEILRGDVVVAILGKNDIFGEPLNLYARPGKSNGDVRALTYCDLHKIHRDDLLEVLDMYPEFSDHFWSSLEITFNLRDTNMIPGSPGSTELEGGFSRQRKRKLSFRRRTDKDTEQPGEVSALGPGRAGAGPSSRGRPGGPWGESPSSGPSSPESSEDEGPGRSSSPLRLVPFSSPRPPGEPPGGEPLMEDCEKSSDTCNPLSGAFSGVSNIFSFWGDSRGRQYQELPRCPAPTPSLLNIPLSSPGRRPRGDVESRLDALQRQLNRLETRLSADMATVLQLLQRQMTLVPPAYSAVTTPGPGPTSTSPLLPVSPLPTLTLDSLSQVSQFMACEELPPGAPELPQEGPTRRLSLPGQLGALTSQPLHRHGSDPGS

Compound | hERG current change (%, negative = inhibition) at 10uM
Cc1ccc(/C=C2\SC(=S)N(c3cccnc3)C2=O)cc1 | 18.9%
CC(NC(=O)c1ccccc1)c1nc2ccccc2n1Cc1ccc(C#N)cc1 (stereo not drawn) | -68.6%
CC1(C)CC(=O)C2=C(C1)Nc1ccccc1N=C2.Cl | -8.52%
COc1ccc(-c2nc(CS(=O)CC(=O)NCc3cccnc3)c(C)o2)cc1OC (stereo not drawn) | -2.9%
O=C1CC(c2ccccc2)n2nc(NC(=O)C3CCCO3)nc2N1 (stereo not drawn) | -10%
CCn1c(SC)nnc1C1CCN(S(=O)(=O)c2ccc(OC)cc2)CC1 | -4.3%
CCOC(=O)c1c(CN2CCCCC2)n(C)c2cc(Br)c(O)cc12 | -68.2%
CCCOc1ccc2oc(=O)c3c(c2c1)CCCN3C(=O)CN(C)Cc1ccccc1 | -29.7%
Cc1ccc(C)c(N2CCN(CCCNC(=O)Cn3cccc3C(=O)c3ccccc3C)CC2)c1 | -74%
CC1CCCC(C)N1C(=O)COC(=O)c1c[nH]c2ccccc12 (stereo not drawn) | -5.3%
CCc1noc(C)c1C(=O)Nc1ccc(S(=O)(=O)N2CCCCC2)cc1 | -7.54%
COC(=O)c1cccc(NC(=O)c2ccc(OC)c(Cl)c2)c1 | -65.3%
COC(=O)c1coc(-c2ccc(OC)cc2)c1C(=O)OC | 13.8%
CC1(C(=O)NCCCNc2ncc(C(F)(F)F)cc2Cl)C=CCN1C(=O)c1ccccc1 (stereo not drawn) | -56.4%
Cc1cccc(-c2ccc3ncnc(NCc4cccs4)c3c2)c1 | -8.55%
CCCc1nnc(NC(=O)c2c(O)c3cccc4c3n(c2=O)CCC4)s1 | -2.48%
CCCOc1ccc(/C=N\NC(=O)CCc2n[nH]c(=O)[nH]c2=O)cc1OC | 2.51%
COc1ccc([C@H]2CC(=O)C=C(c3ccc(Cl)cc3C)C2)cc1 | 4.03%
CN(C)c1ccc(/C=N/NC(=O)c2ccc(-n3cnnn3)cc2)cc1 | 10.8%
Cc1cccc(NC(=O)CCc2ccc(S(=O)(=O)NC3CCCCC3)cc2)c1 | 14.4%
O=C(CC12CC3CC(CC(C3)C1)C2)N1CCCOC1 | -3.81%
Cc1ccc(C)c(S(=O)(=O)NC(C)C(=O)Nc2ccc(-c3nc4ccccc4s3)cc2)c1 (stereo not drawn) | 2.9%
COc1ccc(N2C(=O)CC(NCCNc3ccc([N+](=O)[O-])cn3)C2=O)cc1 (stereo not drawn) | -34%
COc1ccc(CCNC(=O)CCc2nc3ccccc3[nH]2)cc1OC | -7.59%

Compound | hERG current change (%, negative = inhibition) at 10uM
COCCCNC(=O)CSc1nc2c(sc3ccccc32)c(=O)n1CCCC(=O)NCC1CCCO1 (stereo not drawn) | -14.4%
COc1ccc(C(=O)NCc2cc(C)nc3ccccc23)cc1 | -13.6%
Cc1noc(C)c1S(=O)(=O)N1CCC(C(=O)NC2CCN(Cc3ccccc3)CC2)CC1 | -25%
CC(Sc1nc(=O)cc(N)n1CCc1ccccc1)C(=O)NCc1ccccc1 (stereo not drawn) | 3.18%
Cl.O=C(O)CCCCCNc1nc(-c2ccccc2)nc2ccccc12 | 3.35%
Oc1ccc(O)c(/C(=N/Nc2ccccc2)c2ccccc2)c1 | 11%
CN1CCC(=O)N([C@H](CSc2ccc(Br)cc2)c2ccccc2)CC1 | -83.7%
CC(C)=C1C2CCC1C1C(=O)N(c3nccs3)C(=O)C21 (stereo not drawn) | 33%
CS(=O)(=O)c1ccccc1-c1nc(-c2cc(C(F)(F)F)cc(C(F)(F)F)c2)no1 | 4.06%
CCOC(=O)C1CCN(S(=O)(=O)c2ccc3c4c(cccc24)C(=O)N3)CC1 | -54.6%
COc1ccc(C2C(C(=O)N3CCN(c4ccccn4)CC3)CCC(=O)N2c2cc(OC)c(OC)c(OC)c2)cc1 (stereo not drawn) | 9.77%
CSc1ccc(CN(C)CC(=O)NC(=O)NC(C)(C)C)cc1 | -3.83%
CC1(C)NC(=O)N(CC(O)COc2ccccc2C(=O)Nc2ccccc2)C1=O (stereo not drawn) | -6.2%
COc1ccc(C(C(=O)NC(C)(C)C)N(Cc2cccnc2)C(=O)CCC(=O)Nc2cc(C)on2)cc1 (stereo not drawn) | 10.9%
COC(=O)c1[nH]c2ccc(C)cc2c1NC(=O)CN1CCC(C)CC1 | -8.97%
O=C(CCn1nc(-c2ccccc2)ccc1=O)N1CCN(c2ccccc2)CC1 | -11.2%
Nc1ccc2nc(SCC(=O)c3ccccc3)sc2c1 | 9.11%
FC(F)(F)c1ccc2c(c1)ncn2C1CCN(Cc2nnnn2C2CCCCC2)CC1 | -59.6%
Cn1c(CN2CCN(C(=O)c3ccco3)CC2)nc2cc([N+](=O)[O-])ccc21 | -60%
COc1ccccc1N1CCN(CCCCN2C(=O)C3CCCCN3C2=O)CC1 (stereo not drawn) | -12.8%
COc1ccc2cc1Oc1ccc(cc1)C[C@H]1c3cc(c(OC)cc3CCN1C)Oc1c(O)c(OC)cc3c1[C@H](C2)N(C)CC3 | -47.7%
CC(C)N1CCC(=NNC(=O)c2cccs2)CC1 | 25.6%
CN1CCN(CCC(=O)Nc2cccc(F)c2)CC1 | -1.22%
CCCNC(=O)c1nn2cc(Br)cnc2c1Br | -69.2%

Compound | hERG current change (%, negative = inhibition) at 10uM
O=c1[nH]c(CN2CCN(c3ccccc3)CC2)nc2ccccc12 | 1.55%
CCN1CCN(C(=O)c2ccc(CSc3ccc(C)cc3)cc2)CC1 | -63.6%
O=C(c1ccc(OC2CCN(Cc3cccc(F)c3)CC2)cc1)N1CCCCC1 | -23.4%
Cc1nc(SCC(=O)NC2CCS(=O)(=O)C2)c2c(C)c(C)sc2n1 (stereo not drawn) | 6.15%
CCN(Cc1ccncc1)C(=O)c1cc(COc2c(F)cccc2F)on1 | -36%
CCOc1ccc(CN(C)CC(=O)NCc2ccccc2)cc1 | -76.1%
O=C(NCc1ccccc1)/C(=C\c1ccccc1)NC(=O)c1ccco1 | -21.7%
COc1ccc(S(=O)(=O)N2CCC(O)(c3ccc(Cl)cc3)CC2)cc1 | 24.2%
O=C1C(O)CC2c3ccccc3CC3(CCCC3)N12 (stereo not drawn) | 6.83%
Cn1c(=O)c2cn(Cc3ccc(Cl)cc3)cc2n(C)c1=O | -1.75%
COc1ccc(C(=O)c2coc3ccc(OC(C)=O)cc23)cc1 | 24.9%
Cc1cc(Br)ccc1NC(=O)CNC(=O)CSc1n[nH]c(N)n1 | 18.5%
CNc1c([N+](=O)[O-])cnn1-c1ccc(C)cc1 | -2.24%
COCCn1cc(C(=O)c2cc(Br)ccc2O)cc(C#N)c1=O | 2.45%
Br.CCCCCCCCCCCCn1ccc(=N)cc1 | -60.2%
COC(=O)c1cccc(NC(=O)CN2CCN(Cc3ccccc3)CC2)c1 | -16%
O=C(c1ccco1)N1CCN(C(=S)Nc2ccc(F)c(Cl)c2)CC1 | -71.9%
NS(=O)(=O)c1ccc(CCNC(=O)COC(=O)CCSc2ccc(Cl)cc2)cc1 | -18.5%
O=C(c1cc(F)ccc1F)N1CCC(N2CCC(C(=O)N3CCCC3)CC2)CC1 | 6.92%
Cc1nnc(C)n1/N=C/c1ccc(-c2ccccc2Cl)o1 | -11.3%
CCCCc1c(C)nn(-c2nnc3c4ccccc4n(C)c3n2)c1C | -4.7%
Cc1oc(-c2cccc(Cl)c2)nc1CS(=O)(=O)CC(=O)NCc1ccco1 | -28.2%
CC(/C=N/NC(=O)c1nn(C)c(C)c1Br)=C\c1ccccc1 | -53.8%
Cc1ccc(OCC(=O)Nc2cc(S(=O)(=O)N3CCCCC3)ccc2N2CCN(C)CC2)c(C)c1 | -57.7%

Compound | hERG current change (%, negative = inhibition) at 10uM
CN(C)c1ccc(CCc2ccc(N)cc2)cc1 | 19.9%
Cc1cccc(NC(=O)CN(C)CC(=O)NC(c2ccccc2)c2ccccc2)c1C | -30.5%
CCOc1ccccc1CN1CCN(Cc2ccc(C)o2)CC1CCO (stereo not drawn) | -37.9%
O=C(Nc1ccccc1F)C1CCN(S(=O)(=O)c2cccnc2)CC1 | 9.24%
CCC1CCCCN1CCCNC(=O)C1CCN(Cc2nc(-c3ccc(Cl)cc3)oc2C)CC1 (stereo not drawn) | -42.2%
CCOC(=O)COc1c(Br)cc(/C=C2\SC(=O)N(CC(=O)N3CCCC3)C2=O)cc1OC | -24%
CCCCC/S(CC1CC1(Cl)Cl)=N\S(=O)(=O)c1ccc(C)cc1 (stereo not drawn) | 15.8%
N#Cc1ccccc1NC(=S)Nc1ccc(F)cc1 | 16.2%
COc1ccc(OC(C)C(=O)Nc2cccc([N+](=O)[O-])c2)cc1 (stereo not drawn) | -58.8%
COc1ccc(CNC(=O)CC(C)S(=O)(=O)c2ccc3c(c2)NC(=O)CO3)cc1 (stereo not drawn) | 10.1%
NC(=O)c1cccc([N+](=O)[O-])c1 | 5.64%
CCN(CC)CCCN1C(=O)CSC1c1ccc2c(c1)OCO2.Cl (stereo not drawn) | -39.2%
COc1ccc(Cl)cc1C(=O)C1CCCN(CCO)C1 (stereo not drawn) | -11.2%
CCOC(=O)c1cnc(SC)nc1Oc1cccc(NS(=O)(=O)c2ccc(C)cc2)c1 | -6.83%
COc1cc(CN2CCC(C(=O)NCCC(C)C)CC2)ccc1OCc1ccccc1.O=C(O)C(=O)O | -67.8%
CCOc1cc(CNCCCN2CCOCC2)cc(Br)c1OCC(=O)Nc1cccc(C(F)(F)F)c1.Cl | -70.3%
O=C1CCC([N+](=O)[O-])C(C2CC=CCC2)N1 (stereo not drawn) | 4.76%
Cc1cc(C)nc(-n2nc(C)cc2NC(=O)c2ccc(F)cc2F)n1 | -0.0513%
Cc1sc2nc(C3CC3)nc(N3CCN(C(=O)c4ccccc4F)CC3)c2c1C.Cl | -37.6%
Oc1cccc(Nc2ncnc3ccccc23)c1 | 3.18%
CC(=O)Nc1c(O)nc(C)[nH]c1=O | 6.51%
